Among the data in ChEMBL document CHEMBL4513135, “CO-ADD screening of IQOG CSIS (Spain) compounds” are Inhibition values, retold here.

Potency and affinity values are given separately.

Test [1] concerns Staphylococcus aureus. As to conditions: Concentration 32 ug.mL-1; ASSAY_TEST Inhibition of Bacterial Growth; detection method Absorption (OD600); MEDIA CAMHB; plate type 384well; NBS; CORNING #3640; time 18 hr.
The test system of test [2] is Escherichia coli. As to conditions: Concentration 32 ug.mL-1; ASSAY_TEST Inhibition of Bacterial Growth; detection method Absorption (OD600); MEDIA CAMHB; plate type 384well; NBS; CORNING #3640; time 18 hr.

In the case of `C#CCNc1nc(NCCCC2CCN(Cc3ccccc3)CC2)c(C#N)cc1C#N.Cl`, the figures for the Inhibition in test [1] and in test [2] were -16.88% and -13.89%, respectively.

As for `COc1nc2nc3c(c(N)c2cc1C#N)CCCC3.Cl`, the Inhibition in test [1] is recorded as 7.17%; in test [2] it was -4.74%.

Take `N#CC1=C(N)Oc2ccc3ccccc3c2C1c1ccccc1` (stereo not drawn): the Inhibition was 40.09% in test [1] and -6.38% in test [2].

In the case of `CCOC(=O)C1=C(C)OC(N)=C(C#N)C1c1ccco1` (stereo not drawn), the Inhibition was 7.79% in test [1] and -14.37% in test [2].

Turning to `CCOc1nc2nc(CCc3ccccc3)ccc2c(-c2ccccc2)c1C#N`, the values for the Inhibition in test [1] and in test [2] were 14.64% and -39.9%, respectively.

As for `N#Cc1cc(C#N)c(N2CCCC2)nc1N`, the values for the Inhibition in test [1] and in test [2] were 51.19% and -9.12%, respectively.

Turning to `Cn1c(C(=O)O)cc2cc(OCCCC3CCN(Cc4ccccc4)CC3)ccc21`, the figures for the Inhibition in test [1] and in test [2] were 27.49% and -8.76%, respectively.

Turning to `CC1(C)OC(=O)C(=Cc2ccc([N+](=O)[O-])cc2)C(=O)O1`, the Inhibition in test [1] is on record as 28.78%; in test [2] it was 10.5%.

Take `C#CCNc1cccc(F)n1`: the figures for the Inhibition in test [1] and in test [2] were 34.2% and -22.48%, respectively.

Turning to `CCOC(=O)c1c[nH]c2ccc(OCc3ccccc3)cc12`, the results for the Inhibition in test [1] and in test [2] were 5.22% and 6.31%, respectively.

Take `C=C1CN(C)c2c(C#N)c(-c3ccccc3)c(C#N)c(=O)n21`: the Inhibition is recorded as 8.64% in test [1] and -1.97% in test [2].

On to `CCOC(=O)/C(=C\c1ccccc1)C(=O)c1ccccc1`, for which the values for the Inhibition in test [1] and in test [2] were 9.55% and 10.95%, respectively.

As to `CNC(=O)NC1(C(=O)O)CC1c1ccccc1` (stereo not drawn), the Inhibition is listed as 10.75% in test [1] and 8.23% in test [2].

On to `C#CCN(C)Cc1cc2cc(OCc3ccccc3)ccc2n1C.O=C(O)C(=O)O`, for which the Inhibition in test [1] is 41.66%; in test [2], -11.51%.

The term Inhibition denotes the drop in the measured response relative to a control, in per cent.
